# Values without a mark were called inactive.
# Tests used:
# Experiment in all cases: log2 ratio of Biotin-Ahx-Ub-VS probe labelling (fragment/DMSO); higher = less target engagement (more negative = stronger competition), active = hit call of the paper (q ≤ 0.05, log2 ratio ≤ -1)
# Settings in all cases: compound concentration: 200 uM; treatment time: 3 h
# OTUD6B = biological target: T1, OTUD6B (UniProt Q8N6M0)
# T1 sequence (whole entry): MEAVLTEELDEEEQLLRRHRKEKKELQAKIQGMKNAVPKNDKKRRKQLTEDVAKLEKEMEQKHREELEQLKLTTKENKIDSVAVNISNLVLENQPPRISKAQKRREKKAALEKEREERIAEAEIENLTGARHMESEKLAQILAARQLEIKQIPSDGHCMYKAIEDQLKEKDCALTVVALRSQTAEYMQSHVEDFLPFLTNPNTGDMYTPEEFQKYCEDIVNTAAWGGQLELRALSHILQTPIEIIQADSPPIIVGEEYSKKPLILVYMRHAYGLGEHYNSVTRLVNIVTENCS
# How it was run: (§1)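 Lysate from HEK293T cells, 495 µg per sample in Tris/CHAPS/IGEPAL buffer with protease inhibitors, was treated for 3 h in triplicate with fragment at 200 µM or vehicle. Biotin-Ahx-Ub-VS was next added at 0.5 µM final for 1 h. The labelled DUBs were enriched with NeutrAvidin, digested with LysC and trypsin, and run by diaPASEF LC-MS/MS, with values given as average log2 fragment/vehicle ratios by unpaired t-test on global-median-normalised Spectronaut quantities of proteins with ≥2 unique peptides.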
# OTUD7B = biological target: T2, OTUD7B (UniProt Q6GQQ9)
# T2 sequence (whole entry): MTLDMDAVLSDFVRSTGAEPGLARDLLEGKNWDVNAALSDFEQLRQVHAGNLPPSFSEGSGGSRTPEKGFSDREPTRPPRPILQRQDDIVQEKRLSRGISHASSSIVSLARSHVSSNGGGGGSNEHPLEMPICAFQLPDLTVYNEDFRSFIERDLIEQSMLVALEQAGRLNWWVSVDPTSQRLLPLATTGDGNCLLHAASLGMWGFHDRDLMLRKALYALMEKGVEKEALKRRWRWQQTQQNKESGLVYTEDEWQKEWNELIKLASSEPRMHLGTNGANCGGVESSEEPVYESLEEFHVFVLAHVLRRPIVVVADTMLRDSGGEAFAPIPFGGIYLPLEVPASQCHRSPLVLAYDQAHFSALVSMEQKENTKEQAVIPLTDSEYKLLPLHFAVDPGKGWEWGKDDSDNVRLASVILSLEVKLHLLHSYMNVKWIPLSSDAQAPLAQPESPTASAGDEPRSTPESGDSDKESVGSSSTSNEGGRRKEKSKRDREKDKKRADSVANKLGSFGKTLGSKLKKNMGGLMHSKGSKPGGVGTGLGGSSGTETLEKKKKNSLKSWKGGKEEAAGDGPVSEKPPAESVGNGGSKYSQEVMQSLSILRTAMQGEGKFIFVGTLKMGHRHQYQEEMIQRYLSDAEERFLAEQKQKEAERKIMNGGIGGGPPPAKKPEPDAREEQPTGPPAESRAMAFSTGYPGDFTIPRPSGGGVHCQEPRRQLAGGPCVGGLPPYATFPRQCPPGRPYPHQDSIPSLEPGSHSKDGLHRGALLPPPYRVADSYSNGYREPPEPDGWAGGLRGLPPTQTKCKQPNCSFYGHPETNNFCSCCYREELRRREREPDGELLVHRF
# How it was run: as §1
# PRPF8 = PRPF8 (UniProt Q6P2Q9)
# How it was run: as §1
# PSMD7 = biological target: T3, PSMD7 (UniProt P51665)
# T3 sequence (whole entry): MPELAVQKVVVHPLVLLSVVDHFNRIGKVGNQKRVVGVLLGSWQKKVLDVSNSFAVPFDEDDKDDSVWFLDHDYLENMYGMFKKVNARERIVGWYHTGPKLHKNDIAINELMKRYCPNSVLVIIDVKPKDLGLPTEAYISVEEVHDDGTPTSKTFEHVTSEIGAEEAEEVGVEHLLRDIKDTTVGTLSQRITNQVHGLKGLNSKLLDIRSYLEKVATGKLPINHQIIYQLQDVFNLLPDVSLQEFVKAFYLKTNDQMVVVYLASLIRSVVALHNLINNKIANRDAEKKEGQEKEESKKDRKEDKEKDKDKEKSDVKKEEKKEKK
# How it was run: as §1
# UCHL1 = UCHL1 (UniProt P09936)
# How it was run: as §1
# UCHL3 = biological target: T4, UCHL3 (UniProt P15374)
# T4 sequence (whole entry): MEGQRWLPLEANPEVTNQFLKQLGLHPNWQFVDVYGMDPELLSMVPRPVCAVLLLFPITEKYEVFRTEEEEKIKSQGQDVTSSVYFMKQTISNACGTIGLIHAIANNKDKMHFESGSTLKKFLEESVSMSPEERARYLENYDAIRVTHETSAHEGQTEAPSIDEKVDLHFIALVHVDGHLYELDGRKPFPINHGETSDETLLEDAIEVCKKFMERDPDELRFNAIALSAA
# How it was run: as §1
# UCHL5 = biological target: T5, UCHL5 (UniProt Q9Y5K5)
# T5 sequence (whole entry): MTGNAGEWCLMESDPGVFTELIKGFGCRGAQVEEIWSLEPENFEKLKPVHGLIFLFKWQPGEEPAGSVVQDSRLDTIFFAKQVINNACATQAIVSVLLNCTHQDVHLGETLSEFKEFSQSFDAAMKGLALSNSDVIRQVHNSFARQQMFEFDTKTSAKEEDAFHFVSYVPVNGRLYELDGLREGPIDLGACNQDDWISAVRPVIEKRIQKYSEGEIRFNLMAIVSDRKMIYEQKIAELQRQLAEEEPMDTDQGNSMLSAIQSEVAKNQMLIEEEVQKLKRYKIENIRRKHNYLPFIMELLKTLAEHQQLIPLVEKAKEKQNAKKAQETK
# How it was run: as §1
# USP10 = USP10 (UniProt Q14694)
# How it was run: as §1
# USP15 = biological target: T6, USP15 (UniProt Q9Y4E8)
# T6 sequence (whole entry): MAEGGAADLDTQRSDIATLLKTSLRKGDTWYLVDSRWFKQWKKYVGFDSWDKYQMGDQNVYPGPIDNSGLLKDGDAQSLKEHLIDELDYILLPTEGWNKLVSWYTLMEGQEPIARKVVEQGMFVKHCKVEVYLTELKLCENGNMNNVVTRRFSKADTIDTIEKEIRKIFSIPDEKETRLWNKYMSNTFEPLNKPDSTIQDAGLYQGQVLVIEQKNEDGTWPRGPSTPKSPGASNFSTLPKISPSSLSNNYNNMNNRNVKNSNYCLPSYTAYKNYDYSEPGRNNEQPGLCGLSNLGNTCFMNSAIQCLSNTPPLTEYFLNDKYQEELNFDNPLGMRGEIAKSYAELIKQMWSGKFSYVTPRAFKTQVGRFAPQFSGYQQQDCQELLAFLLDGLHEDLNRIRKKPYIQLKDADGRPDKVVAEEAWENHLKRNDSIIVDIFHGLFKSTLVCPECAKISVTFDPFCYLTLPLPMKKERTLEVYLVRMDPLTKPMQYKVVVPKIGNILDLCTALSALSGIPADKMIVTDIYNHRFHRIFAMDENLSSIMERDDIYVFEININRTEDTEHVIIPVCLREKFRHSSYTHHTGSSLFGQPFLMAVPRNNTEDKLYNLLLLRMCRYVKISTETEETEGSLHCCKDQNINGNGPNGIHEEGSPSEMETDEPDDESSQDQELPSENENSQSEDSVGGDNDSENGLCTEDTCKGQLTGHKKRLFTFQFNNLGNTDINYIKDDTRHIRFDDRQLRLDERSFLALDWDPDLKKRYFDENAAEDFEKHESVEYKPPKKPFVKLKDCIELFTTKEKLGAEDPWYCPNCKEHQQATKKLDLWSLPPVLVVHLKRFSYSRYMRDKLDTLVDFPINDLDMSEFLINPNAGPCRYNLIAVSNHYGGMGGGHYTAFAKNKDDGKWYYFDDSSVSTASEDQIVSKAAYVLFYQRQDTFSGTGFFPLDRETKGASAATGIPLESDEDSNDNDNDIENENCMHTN
# How it was run: as §1
# USP16 = USP16 (UniProt Q9Y5T5)
# How it was run: as §1
# Sequence of UCHL1 (P09936 whole entry, looked up): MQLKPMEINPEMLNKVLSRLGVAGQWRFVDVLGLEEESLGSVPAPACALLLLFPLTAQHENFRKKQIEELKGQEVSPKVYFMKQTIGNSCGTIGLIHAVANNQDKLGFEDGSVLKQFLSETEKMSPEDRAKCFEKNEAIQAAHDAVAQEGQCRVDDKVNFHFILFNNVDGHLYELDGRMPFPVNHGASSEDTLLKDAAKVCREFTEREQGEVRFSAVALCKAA
# Sequence of USP10 (Q14694 whole entry): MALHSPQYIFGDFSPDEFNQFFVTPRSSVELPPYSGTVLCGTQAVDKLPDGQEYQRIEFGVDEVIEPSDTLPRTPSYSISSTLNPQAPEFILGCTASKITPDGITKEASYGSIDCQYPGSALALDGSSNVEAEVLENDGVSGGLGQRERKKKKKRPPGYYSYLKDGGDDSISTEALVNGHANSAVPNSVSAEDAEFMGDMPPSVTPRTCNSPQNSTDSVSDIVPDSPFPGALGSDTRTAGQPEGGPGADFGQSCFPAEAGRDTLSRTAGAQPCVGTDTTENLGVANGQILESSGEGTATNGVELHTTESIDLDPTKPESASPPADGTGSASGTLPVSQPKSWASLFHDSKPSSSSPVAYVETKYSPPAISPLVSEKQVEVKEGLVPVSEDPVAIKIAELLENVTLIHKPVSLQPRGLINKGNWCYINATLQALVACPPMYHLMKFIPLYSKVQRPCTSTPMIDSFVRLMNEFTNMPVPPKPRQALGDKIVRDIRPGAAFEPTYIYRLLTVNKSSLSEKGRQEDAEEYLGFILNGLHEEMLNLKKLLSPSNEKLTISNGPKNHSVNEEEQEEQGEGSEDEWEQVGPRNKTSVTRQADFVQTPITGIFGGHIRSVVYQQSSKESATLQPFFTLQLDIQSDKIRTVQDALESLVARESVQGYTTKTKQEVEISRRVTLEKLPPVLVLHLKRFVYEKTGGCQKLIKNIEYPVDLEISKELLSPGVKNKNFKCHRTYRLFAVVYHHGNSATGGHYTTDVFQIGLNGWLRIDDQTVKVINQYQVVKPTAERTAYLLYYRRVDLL
# Sequence of USP16 (Q9Y5T5 whole entry, looked up): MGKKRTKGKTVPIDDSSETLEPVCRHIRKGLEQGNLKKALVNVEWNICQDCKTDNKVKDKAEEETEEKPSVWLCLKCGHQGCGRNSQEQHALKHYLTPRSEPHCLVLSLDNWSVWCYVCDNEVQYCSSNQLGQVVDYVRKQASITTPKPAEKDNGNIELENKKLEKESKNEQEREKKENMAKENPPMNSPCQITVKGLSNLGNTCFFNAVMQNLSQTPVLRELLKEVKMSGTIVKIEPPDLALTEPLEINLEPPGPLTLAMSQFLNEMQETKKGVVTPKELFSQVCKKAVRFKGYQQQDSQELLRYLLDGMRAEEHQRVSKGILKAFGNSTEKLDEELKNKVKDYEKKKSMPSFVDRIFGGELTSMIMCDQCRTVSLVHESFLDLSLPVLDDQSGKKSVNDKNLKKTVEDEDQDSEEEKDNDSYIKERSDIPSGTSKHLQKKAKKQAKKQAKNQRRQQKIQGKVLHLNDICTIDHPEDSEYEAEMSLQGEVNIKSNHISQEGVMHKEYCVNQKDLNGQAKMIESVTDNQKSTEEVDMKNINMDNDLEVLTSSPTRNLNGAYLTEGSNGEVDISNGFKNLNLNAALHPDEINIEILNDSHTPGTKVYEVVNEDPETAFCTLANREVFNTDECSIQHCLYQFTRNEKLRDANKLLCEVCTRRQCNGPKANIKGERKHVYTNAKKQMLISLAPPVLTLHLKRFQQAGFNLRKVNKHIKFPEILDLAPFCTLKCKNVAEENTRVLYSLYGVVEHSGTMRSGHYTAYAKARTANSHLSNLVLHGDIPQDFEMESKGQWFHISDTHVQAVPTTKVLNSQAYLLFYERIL
smiles,measurement,setting,value
CC(O)CC1CCN(C(=O)CCl)CC1 (stereo not given),log2 ratio of Biotin-Ahx-Ub-VS probe labelling,OTUD6B,-0.0339
same,log2 ratio of Biotin-Ahx-Ub-VS probe labelling,OTUD7B,-0.302
same,log2 ratio of Biotin-Ahx-Ub-VS probe labelling,PRPF8,0.0532
same,log2 ratio of Biotin-Ahx-Ub-VS probe labelling,PSMD7,-0.0764
same,log2 ratio of Biotin-Ahx-Ub-VS probe labelling,UCHL1,-1.53 (active)
same,log2 ratio of Biotin-Ahx-Ub-VS probe labelling,UCHL3,0.294
same,log2 ratio of Biotin-Ahx-Ub-VS probe labelling,UCHL5,-0.019
same,log2 ratio of Biotin-Ahx-Ub-VS probe labelling,USP10,-0.0376
same,log2 ratio of Biotin-Ahx-Ub-VS probe labelling,USP15,-0.0583
same,log2 ratio of Biotin-Ahx-Ub-VS probe labelling,USP16,-0.771
